# Experimental data published in PubChem BioAssay (EPA / NIEHS).
# Calls of active or inactive are those of the source. How the source made its calls: active means hit-call score of the fitted dose curve at least 0.9, where 1 is the maximum; inactive means score below 0.9.
# Read-out: Forkhead box O3 (FOXO3), FOXO3 (gene 2309)
# Experiment: LTEA_HepaRG_FOXO3: Life Technologies and Expression Analysis (LTEA) Assay for Forkhead box O3 (FOXO3) using HepaRG (AID 2283459)
# Details: mRNA level, 48 h; actives raise or lower the signal
# Procedure: LTEA_HepaRG is a cell based, multiplexed-readout assay that uses HepaRG, a human liver cell line, with measurements taken at 48 hours after chemical dosing on a 96-well plate.LTEA_HepaRG_FOXO3 is one of 102 assay component(s) measured in the LTEA HepaRG cell culture assay. It is a marker of Cell proliferation, survival, death.Data from the assay component LTEA_HepaRG_FOXO3 was analyzed into 1 endpoint. This assay endpoint, LTEA_HepaRG_FOXO3, was analyzed with bidirectional fitting relative to DMSO as the negative control and baseline of activity. Using a type of inducible reporter, measures of mRNA induction for gain or loss-of-signal activity can be used to understand regulation of transcription factor activity. To generalize the intended target to other relatable targets, this assay endpoint is annotated to the dna binding intended target family, where the subfamily is forkhead box protein.
# A total of 1060 chemcials from the ToxCast library were tested in eight-point concentration-response experiments. Cell culture and cytotoxicity assays were conducted at Thermo Fisher Scientific's Custom Services facility (Madison, WI). A single lot of human HepaRG cells (Thermo Fisher Scientific, Frederick, MD) was used for the cell culture experiments. 96-well format collagen type I coated plates of human HepaRG cells were prepared using established methods. Briefly, cryopreserved HepaRG cells were thawed, plated at a density of approximately 100,000 cells/well in HepaRG Thaw, Plate, and General Purpose media (HPRG770, Thermo Fisher Scientific), and incubated for 48 hours. 0.5% DMSO was selected as vehicle control to balance the requisite need of DMSO in HepaRG cultures to maintain differentiation (for example, baseline metabolism, proportions of hepatocytes vs. cholangiocytes), while enabling further hepatic receptor pathway activation (for example, PXR and CAR) in response to chemical exposure. 48 hours after plating, the culture medium was replaced with HepaRG Serum-Free Incudtion Media. Cells were exposed to each test chemical in duplicate and maintained in CO2 incubators for another 48 hours. Chemical plates were thawed to room temperature and 200x concentrations of treatment groups were prepared. 8-point conentration-reponse curves were made with the highest exposure at 100 uM, followed by half-log dilutions, all in 0.5% DMSO. Each test plate contained variouse controls, induction positive controls (1mM phenobarbital), cytotoxicity positive controls ([…] aflatoxin B1), vehicle controls (0.5% DMSO), and total lysis controls (0.5% DMSO). Cell morphology images were taken using an Essen IncuCyte FLR automated microscope, with six 96-well plates imaged in about 24 minutes. Images were captured and exported and JPEG files. Spent culture media was transfered to black-well plates for the LDH assay, and remaining media was sorted at -80 C for later use. Cells were treated with RLT buffer and frozen until shipped for gene expression analysis. Total RNA was isolated from the cell suspension in 75 uL of Buffer RLT (Qiagen, Germantown, MD 20874) by Quintiles/Expression Analysis (Durham, NC) using a custom isolation procedure. Total RNA from each plate well was transferred to a preamplification plate. Fluidigm's 96.96 Dynamic ArrayTM (Fluidigm, Amsterdam, the Netherlands) technology was used for gene expression analyses by quantitative reverse transcription polymerase chain reaction (qRT-PCR, performed by Quintiles/Expression Analysis, Durham, NC)89. Standard TaqManTM Assays (Applied Biosystems/ThermoFisher Scientific, Foster City, CA) were used to assess the expression of 93 genes selected based on their selectivity and sensitivity to important hepatic receptors known to be modulated by environmental chemicals; importance in human hepatocyte functionality; and hepatotoxicity. […]
SMILES,outcome,AC50
CC(C)Nc1nc(Cl)nc(NC(C)C)n1,inactive,
CCCCOCN(C(=O)CCl)c1c(CC)cccc1CC,inactive,
N#Cc1c[nH]cc1-c1cccc2c1OC(F)(F)O2,,12.3 µM (active)
CCC(C)n1c(=O)[nH]c(C)c(Br)c1=O (stereo not given),,14.3 µM (active)
Clc1cccc(C(Cl)(Cl)Cl)n1,inactive,
CCSC(=O)N1CCCCCC1,inactive,
CNC(=O)N(C)c1nnc(C(C)(C)C)s1,inactive,
COc1cc(Cl)c(OC)cc1Cl,inactive,
Cc1ccc(N=CN(C)C=Nc2ccc(C)cc2C)c(C)c1,inactive,
OC(c1ccc(Cl)cc1)(c1ccc(Cl)cc1)C(Cl)(Cl)Cl,inactive,
CCOc1cc(C(C)(C)C)ccc1C1COC(c2c(F)cccc2F)=N1 (stereo not given),inactive,
CN/C(=N\[N+](=O)[O-])NCc1cnc(Cl)s1,inactive,
COCc1cnc(C2=NC(C)(C(C)C)C(=O)N2)c(C(=O)O)c1 (stereo not given),inactive,
CC(C)N1C(=O)c2ccccc2NS1(=O)=O,inactive,
CCOc1nc(F)cc2nc(S(=O)(=O)Nc3c(Cl)cccc3Cl)nn12,inactive,
CC(C)N1C(=O)N(c2ccccc2)CSC1=NC(C)(C)C,inactive,
CCNC(=O)NC(=O)C(C#N)=NOC,inactive,
Cc1cc(C)nc(Nc2ccccc2)n1,inactive,
CCCCC(O)(Cn1cncn1)c1ccc(Cl)cc1Cl (stereo not given),inactive,
COP(=S)(OC)SCn1nnc2ccccc2c1=O,inactive,

SMILES,outcome,AC50
CCOP(=S)(OCC)Oc1nc(Cl)n(C(C)C)n1,inactive,
CC1(C)CON(Cc2ccccc2Cl)C1=O,inactive,
CO/N=C(/C1=NOCCO1)c1ccccc1Oc1ncnc(Oc2ccccc2Cl)c1F,inactive,
Clc1nc(Cl)nc(Nc2ccccc2Cl)n1,inactive,
CC1(C)CCC(=Cc2ccc(Cl)cc2)C1(O)Cn1cncn1 (stereo not given),inactive,
N#CN=C1SCCN1Cc1ccc(Cl)nc1,inactive,
CS(=O)(=O)c1cc(C(F)(F)F)ccc1C(=O)c1cnoc1C1CC1,inactive,
CCOc1nc(C(Cl)(Cl)Cl)ns1,,0.967 µM (active)
CSC(=O)c1c(C(F)F)nc(C(F)(F)F)c(C(=O)SC)c1CC(C)C,inactive,
COP(=S)(OC)Oc1ccc([N+](=O)[O-])c(C)c1,inactive,
O=P(O)(O)CCCl,inactive,
Cc1cnc(C2=NC(C)(C(C)C)C(=O)N2)c(C(=O)O)c1 (stereo not given),inactive,
CCOP(=O)(OCC)Oc1nc(Cl)c(Cl)cc1Cl,inactive,
COC(=O)NS(=O)(=O)c1ccc(N)cc1,inactive,
Nc1cnn(-c2ccccc2)c(=O)c1Cl,inactive,
COC(=O)c1c(C(F)F)nc(C(F)(F)F)c(C2=NCCS2)c1CC(C)C,inactive,
CC(C)=CC1C(C(=O)OCc2coc(Cc3ccccc3)c2)C1(C)C (stereo not given),inactive,
CCCC(=NOCC)C1=C(O)CC(CC(C)SCC)CC1=O (stereo not given),inactive,
COC(=O)NC(=S)Nc1ccccc1NC(=S)NC(=O)OC,inactive,
Nc1c(Cl)c(F)nc(OCC(=O)O)c1Cl,inactive,
